The supplement of paper PMC3334620
In all, about 33,000 sequences were measured (“E-score (-0.5 to 0.5)”: median about -0.054, highest 2% from about 0.35 on). What follows is part of a selection rich in the highest values, with near analogues and random picks from the rest.

Target: T1, Stb5 (UniProt P38699)
T1 sequence: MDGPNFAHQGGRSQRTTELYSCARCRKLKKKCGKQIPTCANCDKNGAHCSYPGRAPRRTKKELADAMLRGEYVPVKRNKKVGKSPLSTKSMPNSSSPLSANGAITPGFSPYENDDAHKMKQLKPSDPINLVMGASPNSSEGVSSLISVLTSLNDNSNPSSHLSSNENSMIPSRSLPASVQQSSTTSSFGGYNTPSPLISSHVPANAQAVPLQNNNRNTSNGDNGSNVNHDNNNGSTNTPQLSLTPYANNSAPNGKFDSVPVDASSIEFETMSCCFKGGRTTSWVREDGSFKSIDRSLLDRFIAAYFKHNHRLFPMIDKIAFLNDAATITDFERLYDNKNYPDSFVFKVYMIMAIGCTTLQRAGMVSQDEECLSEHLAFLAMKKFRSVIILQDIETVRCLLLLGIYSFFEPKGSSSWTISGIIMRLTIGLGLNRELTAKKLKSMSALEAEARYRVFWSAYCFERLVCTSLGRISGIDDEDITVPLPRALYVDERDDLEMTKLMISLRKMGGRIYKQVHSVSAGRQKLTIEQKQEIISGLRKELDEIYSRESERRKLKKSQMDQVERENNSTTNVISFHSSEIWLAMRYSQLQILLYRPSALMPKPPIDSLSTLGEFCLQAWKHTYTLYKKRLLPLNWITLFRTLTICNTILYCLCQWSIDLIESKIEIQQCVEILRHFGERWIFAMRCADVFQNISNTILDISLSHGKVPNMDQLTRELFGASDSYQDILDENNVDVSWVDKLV
Test: PBM E-score (8-mer binding enrichment) (E-score (-0.5 to 0.5)); higher = stronger / more preferred TF binding
Conditions: protein concentration: 200 nM; construct: GST-full length
Experimental: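 Universal 'all 10-mer' protein binding microarrays (Agilent AMADID 015681) probed with GST-tagged S. cerevisiae TFs (full-length or DBD) made by in vitro transcription/translation (PURExpress), about 100-200 nM. Bound TF was detected with fluorescent anti-GST. Each ungapped 8-mer (which stands for itself and its reverse complement) is scored by the PBM enrichment score (E-score), a modified Wilcoxon-Mann-Whitney statistic from -0.5 to +0.5, computed with the Universal PBM Analysis Suite. Scale: above 0.35 generally sequence-specific binding.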

| Sequence | PBM E-score |
| --- | --- |
| AACCCGCA | 0.229 |
| CACCGTCA | 0.333 |
| CGTACCGA | 0.205 |
| CGTAGTAC | 0.0304 |
| GCTTTTAC | 0.265 |
| ATGCCGAG | 0.147 |
| AACGGAGC | 0.242 |
| ATGCCGGA | 0.373 |
| CGTTTGGC | 0.0428 |
| GGTCGGAA | 0.251 |
| AACCCCAT | 0.156 |
| AGTAGTTG | -0.0997 |
| CCAGAAAA | -0.296 |
| AACATCGC | 0.0424 |
| AACCCCGT | 0.448 |
| GAGGTATC | -0.0164 |
| AAGCCCGT | 0.417 |
| CACACTAG | -0.189 |
| CATCGGAC | 0.34 |
| GAGGCTGC | -0.213 |
| ACACTTAA | -0.117 |
| ACGGCCGT | 0.226 |
| ACGGTGAG | 0.141 |
| GACCGGGC | 0.211 |
| AGACACCG | 0.436 |
| AAACCGGC | 0.268 |

| Sequence | PBM E-score |
| --- | --- |
| CCTATAAG | -0.0382 |
| CAATGGCA | 0.022 |
| AGGGCGCC | -0.0741 |
| CGTGCCGC | 0.249 |
| AGGGCCTA | 0.0959 |
| CTCCGCTA | 0.349 |
| CCGCCGAA | 0.347 |
| ACCCCCGT | 0.365 |
| ACGACGGC | 0.146 |
| ACCGACAG | 0.363 |
| GATCGGGC | 0.301 |
| AGTCGGAA | 0.221 |
| ACACACCT | -0.0405 |
| ATTACCGG | 0.371 |
| AATTGATG | 0.0383 |
| GGGTACCA | -0.157 |
| CCTTCCCG | -0.125 |
| CGGACCGA | 0.4 |
| CAAGTCCC | 0.00375 |
| CCAGGCCA | -0.312 |
| ACGAGAAT | 0.00633 |
| AATCCCGC | 0.398 |
| GGGCCTAC | 0.066 |
| ATCTCTGA | -0.172 |
| ACTCCGAG | 0.202 |
| ACCTGAAA | -0.098 |

| Sequence | PBM E-score |
| --- | --- |
| CGGTGCAC | 0.0634 |
| AGTCCGGA | 0.39 |
| CGCACCGA | 0.272 |
| GCACCTCA | -0.199 |
| ATAGACCA | -0.188 |
| ACCGACGT | 0.355 |
| AGACCGTC | 0.252 |
| GGGTGCGA | -0.0506 |
| CCAAGCAG | -0.122 |
| ACAGCGGG | 0.332 |
| ATACCCCA | -0.0468 |
| CTTCACAC | -0.0447 |
| GGGACTCA | -0.0395 |
| AGACCCCG | 0.394 |
| ACGAGCGT | -0.163 |
| ATTAAGAA | 0.0289 |
| TCGACAAA | -0.183 |
| ATGTTCCG | 0.249 |
| ATGCCGTG | 0.144 |
| AATCCCGG | 0.352 |
| CAATGCCG | 0.334 |
| CTTCGGGA | 0.131 |
| AATGACTC | -0.235 |
| ATCTACAT | -0.193 |
| AAGTCCTG | 0.0166 |
| ACCGCTGC | 0.364 |

| Sequence | PBM E-score |
| --- | --- |
| AGCGGAGC | 0.31 |
| ACTCCGGC | 0.307 |
| CATGAACA | -0.0519 |
| ATGCCGGG | 0.287 |
| AACGACAG | -0.205 |
| AAGCCCGA | 0.43 |
| CAAGCGGC | 0.379 |
| ATACACCC | 0.254 |
| CATTTTAG | 0.189 |
| ACCGTCCA | 0.242 |
| GGGGTGTA | 0.178 |
| CGCACCTC | -0.0539 |
| CCCGACAG | 0.305 |
| AACCCGTG | -0.0372 |
| CCCGGTGC | 0.315 |
| CCCACCGC | 0.221 |
| GCCGCCCA | 0.19 |
| AACCGGTG | 0.306 |
| GCGCGAAA | 0.0664 |
| CGTGATAC | -0.0683 |
| CTGCCGAC | 0.15 |
| ACGGCGTA | 0.0801 |
| GCCCGCCA | 0.284 |
| CAATTGTC | -0.0888 |
| GTGAGCAA | -0.0477 |
| GCTATTGA | 0.168 |

| Sequence | PBM E-score |
| --- | --- |
| ACGCCGAC | 0.435 |
| GAAAGGCA | 0.126 |
| CATCCGAC | 0.288 |
| AAGCCGCC | 0.245 |
| ACCGGACT | 0.376 |
| ACCGGGCT | 0.38 |
| CACCGACA | 0.44 |
| CATCATAG | -0.0501 |
| ACCCTGCG | -0.165 |
| AATCGCGT | -0.00793 |
| CGGACTCA | 0.411 |
| GGGCCCTA | -0.0134 |
| CGGTCTCA | 0.376 |
| CATCCCGA | 0.1 |
| AAGCGGAC | 0.352 |
| ATGTCCGA | 0.412 |
| AGCGCCGC | 0.41 |
| AGGTCCTG | -0.205 |
| CCCGCCCG | 0.298 |
| AAACTGAT | -0.104 |
| ATTATCTA | -0.0957 |
| ATCTTTGA | -0.157 |
| CAACCGTC | -0.0245 |
| CGGCGATA | 0.463 |
| CGGAATTC | 0.0284 |
| CCCGGGGC | 0.258 |

| Sequence | PBM E-score |
| --- | --- |
| CCAAGGTA | -0.11 |
| AGTCCCGA | 0.342 |
| ATAGACAA | -0.202 |
| TGGACCAA | -0.112 |
| CGGAAATA | 0.399 |
| ACTGTATG | -0.0542 |
| ACGGTTCG | 0.0226 |
| GGGCATGA | -0.083 |
| GAACGTTC | -0.114 |
| CGAAAGAG | -0.0144 |
| CGCTGTTC | 0.0181 |
| ACGCCCCG | 0.188 |
| CCCGCTAC | 0.216 |
| CAAAGTGG | -0.254 |
| ATCGGTCA | 0.208 |
| ATCCCGGG | 0.299 |
| CGGCTCTA | 0.391 |
| ATGGCAAC | -0.184 |
| CAGCGTGC | 0.0885 |
| AGGCGGCC | 0.235 |
| ACGGCGAG | 0.043 |
| GCCGACCC | 0.267 |
| ATTCCCGG | 0.319 |
| AAGAAGTA | -0.102 |
| CGCCGCGA | 0.289 |
| CTGGCAAA | -0.24 |

| Sequence | PBM E-score |
| --- | --- |
| GGGCTATA | 0.0715 |
| GGAACAGA | -0.104 |
| ACCGGACG | 0.329 |
| CGCAGCAA | -0.192 |
| AAAGTCCT | 0.108 |
| CAGACACC | 0.0808 |
| AAACGCCG | 0.449 |
| CGCGGTCA | 0.21 |
| CAACGCCG | 0.318 |
| GAAGGCAA | -0.234 |
| CGGAGGTC | 0.122 |
| CAAGTCCG | 0.356 |
| TGCCCCAA | -0.123 |
| CGGCGGTA | 0.451 |
| CCCCCGTC | 0.233 |
| ATCGCCGG | 0.368 |
| CCTCCGGA | 0.219 |
| GCCACCGA | 0.139 |
| GGGACTAA | 0.246 |
| CGTGTTAG | 0.0849 |
| CAGCTGTC | -0.31 |
